# Reference: the supplement of paper PMC6555819
# Tests used:
# Experiment in all cases: PBM binding z-score (relative to random genomic background probes); higher = stronger binding; sequences stand for … in GC…GCGATTGACAGCGTAGAATGAAGG
# [1] = test system: FXR:RXRa (NR concentration 270 nM, RXRa partner concentration 90 nM)
# In short: (§1)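 Probes were double-stranded and carried 34-nt variable regions with direct-repeat seeds, single-nucleotide variants, half-site ablations and random human genomic background sequences, printed on custom Agilent 4×180K protein-binding microarrays. Arrays were incubated 1 h with ligand-free nuclear receptor dimers in PBS pH 7.4, 2% milk, 0.02% Triton X-100, 1 mM DTT, 0.2 mg/mL BSA and 0.4 mg/ml salmon testes DNA. Antibodies against each partner (one per run) detected binding, and scanned fluorescence was regression-normalized. Binding z-scores use the random background probes as reference.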
# [2] = test system: LXRa:RXRa (NR concentration 270 nM, RXRa partner concentration 90 nM)
# In short: as §1
# [3] = test system: LXRa homodimer (NR concentration 270 nM)
# In short: as §1
# [4] = test system: LXRb:RXRa (NR concentration 270 nM, RXRa partner concentration 90 nM)
# In short: as §1
# [5] = test system: LXRb homodimer (NR concentration 270 nM)
# In short: as §1
# [6] = test system: PPARa:RXRa (NR concentration 270 nM, RXRa partner concentration 90 nM)
# In short: as §1
# [7] = test system: PPARg:RXRa (NR concentration 180 nM, RXRa partner concentration 90 nM)
# In short: as §1
# [8] = test system: PPARg:RXRa 270nM:90nM, anti-RXR (NR concentration 270 nM, RXRa partner concentration 90 nM)
# In short: as §1
# [9] = test system: PPARg:RXRa 30nM:10nM, anti-RXR (NR concentration 30 nM, RXRa partner concentration 10 nM)
# In short: as §1
# [10] = test system: PPARg:RXRa 90nM:30nM, anti-RXR (NR concentration 90 nM, RXRa partner concentration 30 nM)
# In short: as §1
# [11] = test system: PPARg:RXRa DBDmut IVT, anti-RXR (DBD mutation: RXRa K156A/R161A, NR concentration 270 nM, RXRa partner concentration 90 nM)
# In short: as §1
# [12] = test system: PPARg:RXRa IVT, anti-PPARg (NR concentration 270 nM, RXRa partner concentration 90 nM)
# In short: as §1
# [13] = test system: PPARg DBDmut:RXRa IVT, anti-PPARg (DBD mutation: PPARg1 K132A/R137A, NR concentration 270 nM, RXRa partner concentration 90 nM)
# In short: as §1
# [14] = test system: PPARg DBDmut IVT, anti-PPARg (DBD mutation: PPARg1 K132A/R137A, NR concentration 270 nM)
# In short: as §1
# [15] = test system: PPARg homodimer (NR concentration 180 nM)
# In short: as §1
# [16] = test system: PXR:RXRa (NR concentration 270 nM, RXRa partner concentration 90 nM)
# In short: as §1
# [17] = test system: PXR homodimer (NR concentration 270 nM)
# In short: as §1
# [18] = test system: RARa:RXR (NR concentration 270 nM, RXRa partner concentration 90 nM)
# In short: as §1
# [19] = test system: RARa homodimer (NR concentration 270 nM)
# In short: as §1
# [20] = test system: RARb:RXRa (NR concentration 270 nM, RXRa partner concentration 90 nM)
# In short: as §1
Sequence,PBM binding z-score [1],PBM binding z-score [2],PBM binding z-score [3],PBM binding z-score [4],PBM binding z-score [5],PBM binding z-score [6],PBM binding z-score [7],PBM binding z-score [8],PBM binding z-score [9],PBM binding z-score [10],PBM binding z-score [11],PBM binding z-score [12],PBM binding z-score [13],PBM binding z-score [14],PBM binding z-score [15],PBM binding z-score [16],PBM binding z-score [17],PBM binding z-score [18],PBM binding z-score [19],PBM binding z-score [20]
CTACCAAAGTGAACAAGGTCGTTGATTACTATTC,0.664,0.808,0.427,1.39,0.463,1.34,0.212,0.215,0.23,-0.0383,0.74,0.473,0.238,0.295,0.64,1.76,1.48,1.47,0.789,0.821
CGTCAAAGTTCTACTAAGGTAACGTAAAGCACGC,1.91,-0.151,-0.14,0.0598,-0.14,0.277,0.459,0.289,0.196,0.185,0.0553,0.848,0.246,0.834,0.249,0.134,-0.028,0.398,-0.131,0.603
TCTCGGAGGACACGAAAGGTCAGAGCCCGACATC,2.84,3.75,3.31,3,-0.257,3.36,1.57,2.78,2.36,2.59,1.33,1.82,-0.244,-0.279,3.83,3.99,0.732,4.46,1.38,4.29
CAAACTAGGTCACCGGAAGGTCAAAGTCCGCATG,6.27,6.15,5.16,5.46,1.59,6.16,9.5,7.87,5.79,7.49,8.69,8.91,2.7,2.01,6.37,5.88,1.99,6.98,2.38,5.37
TAGCCTAGGTCAGATCGGGCCAGTGTACGCTATA,1.85,0.96,-0.454,0.525,-0.897,1.49,0.36,0.761,-0.533,-0.134,0.622,1.31,-1.37,-0.791,-0.0708,1.18,-1.04,1.19,-1.04,3.04
TAGCCTAGGTCATTGGGCGAGTATAGTACGCATC,4.55,3.24,0.459,2.06,0.053,3.51,2.65,2.83,0.405,1.8,1.88,3.05,0.311,-0.0966,1.15,1.59,-0.283,2.09,-0.259,3.69
GGTTGTAGATCAAGGTTAAGAAAGACTAAGCTAA,0.73,1.3,0.323,1.19,0.361,1.5,0.938,1.63,0.752,1.31,0.74,1.03,0.337,0.177,1.28,0.988,0.866,1.16,1.7,1.17
TCTAGCAGGCCAGTGGGTCACTCAAGAGGTACGG,0.165,0.09,-0.387,0.111,-1.21,1.83,1.59,2.19,1.78,2.09,2.62,3.66,-0.249,-0.535,-0.0883,0.324,-0.497,1.16,-0.945,1.48
TCGAGTAGGTTAGTCGGGGCATTCAACCAACATA,0.19,0.112,0.0145,0.776,-0.298,0.929,0.00295,1.16,1.41,1.11,2.51,2.16,-0.398,-0.896,-0.069,0.309,-0.2,0.545,0.0845,0.517
GCGACTGGGGCATCAGCAGGTTATCATAACTTAA,-0.342,-0.258,-0.199,0.87,-0.615,1.38,0.968,0.916,-0.378,0.369,3.69,3.13,-0.424,-0.757,0.000895,0.377,-0.554,0.458,-0.474,0.845
TCTAGTTGGTCACGGATGTCACACACGACGGGTA,0.669,0.373,0.422,0.666,0.393,1.18,1.32,2.25,3.22,2.84,2.2,2.89,1.14,1.42,1.14,0.836,-0.124,0.724,0.648,1.88
ATCTCTAGGTAACAAGTTCAGTGACAGAGAGGAC,0.767,0.889,0.72,0.57,0.85,1.52,1.61,2.21,0.948,1.88,3.59,3.2,1.48,1.17,1.56,1.61,1.61,1.11,1.47,1.81
CGAACGAGGGCATGAGTTGATACCAAATGCCGAT,0.819,0.53,-0.18,0.374,-0.612,1.57,1.61,1.67,0.555,0.997,2.76,2.32,-0.303,-0.419,0.59,0.723,0.347,0.695,-0.402,2.03
GCACACAGGTGAAACGCAGGTAACTCAGGGTGGC,0.021,0.302,-0.342,-0.349,-0.845,0.939,0.853,0.355,-0.481,-0.0562,1.25,1.35,-0.286,-0.23,-0.0515,-0.134,-0.747,0.575,-0.648,0.803
